# Reference: PubChem BioAssay (EPA / NIEHS)
# Results filed as inconclusive are left out. Calls of active or inactive are those of the source. The calls were made as follows, unless noted: active = hit-call score of the fitted dose curve at least 0.9, where 1 is the maximum; inconclusive = response in the unintended direction; inactive = score below 0.9.
# Tests used:
# [1] = target: Steroid hormone receptor ERR1 (Homo sapiens) (UniProt P11474); experiment: ATG_ERRa_TRANS: Attagene TRANS-FACTORIAL HepG2 Assay for human Estrogen-Related Receptor alpha (ERRa) (AID 2282971); settings: HepG2 Attagene TRANS reporter, ERRa transactivation
# How it was run: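 Reporter transcript induction was quantified by RT-PCR and capillary electrophoresis of FAM-labelled, HpaI-cut products after 24 h treatment of HepG2 cells carrying transiently transfected GAL4-UAS reporter units and an exogenous ERRa-Gal4 fusion; activity scored as increase over DMSO.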
# [2] = target: Retinoic acid receptor RXR-alpha (Homo sapiens) (UniProt P19793); experiment: OT_NURR1_NURR1RXRa_0480: Odyssey Thera (OT) 8-hour HEK293T Protein Complementation Assay for Nurr1/retinoid X receptor (RXR) (AID 2283385)
# How it was run: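 Read-out: fluorescence from protein-fragment complementation between Nurr1 and RXRα in human HEK293T cells, 8 h after dosing. DMSO served as negative control; increased signal counted as activity.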
# [3] = target: Retinoic acid receptor RXR-alpha (Homo sapiens) (UniProt P19793); experiment: OT_NURR1_NURR1RXRa_1440: Odyssey Thera (OT) 24-hour HEK293T Protein Complementation Assay for Nurr1/retinoid X receptor (RXR) (AID 2283386)
# How it was run: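 Fluorescence PCA read-out; HEK293T; 24 h post-dose; bait/prey fused to reporter fragments; gain-of-signal fit vs DMSO negative control.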
# [4] = target: Aryl hydrocarbon receptor (Homo sapiens) (UniProt P35869); experiment: ATG_Ahr_CIS: Attagene CIS-FACTORIAL HepG2 Assay for human Aryl Hydrocarbon Receptor (Ahr) (AID 2282930; active = hit-call score of the fitted dose curve at least 0.9, where 1 is the maximum; inactive = score below 0.9); settings: HepG2 AhR cis-factorial reporter transcription; actives raise or lower the signal
# How it was run: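 Transient MRTU transfection of HepG2 → 24 h compound exposure → total RNA, oligo(dT) RT → PCR, 6-FAM extension, HpaI cut → CE fluorescence. DMSO = baseline; bidirectional curve fit.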
# [5] = target: Peroxisome proliferator-activated receptor gamma (Homo sapiens) (UniProt P37231); experiment: OT_PPARg_PPARgSRC1_0480: Odyssey Thera (OT) 8-hour Protein-Complementation Assay for Peroxisome Proliferator-activated Receptor Gamma / SRC-1 Co-activator (AID 2283387);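 also: nuclear to cytoplasmic split Venus YFP fluorescence ratio reporting PPARg SRC-1 interaction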
# How it was run: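 Protein-fragment complementation of split Venus YFP reports PPARg/SRC-1 interaction in HEK293T (transfected 48 h before treatment), exposed 8 h. Readout: N/C fluorescence ratio at 488 nm from imaging, Draq5 for segmentation, positive fit relative to DMSO.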
# [6] = target: Peroxisome proliferator-activated receptor gamma (Homo sapiens) (UniProt P37231); experiment: OT_PPARg_PPARgSRC1_1440: Odyssey Thera (OT) 24-hour Protein-Complementation Assay for Peroxisome Proliferator-activated Receptor Gamma/ SRC-1 Co-activator (AID 2283388);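 also: nuclear to cytoplasmic ratio of reconstituted Venus YFP fluorescence in fixed imaged cells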
# How it was run: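 Protein-fragment complementation between PPARg and coactivator SRC-1 was measured by fluorescence imaging in transiently transfected HEK293T cells after 24 h treatment. Signal was quantified as N/C ratio in the 488 nm channel, with DMSO as negative control.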
# [7] = read-out: Pselectin, SELP (gene 6403); experiment: BSK_4H_Pselectin: BioMAP Diversity Plus: 4H Assay for Pselectin Biomarker Activity (AID 2283026; active = hit-call score of the fitted dose curve at least 0.9, where 1 is the maximum; inactive = score below 0.9); settings: primary human endothelial cells (HUVEC); actives raise or lower the signal
# How it was run: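 HUVEC, 24 h chemical exposure; P-selectin read by ELISA. Bidirectional curve fit vs DMSO baseline; gain or loss of signal scored.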
# [8] = read-out: Macrophage colony-stimulating factor (MCSF), CSF1 (gene 1435); experiment: BSK_CASM3C_MCSF: BioMAP Diversity Plus: CASM3C Assay for Macrophage colony-stimulating factor (MCSF) Biomarker Activity (AID 2283044; active = hit-call score of the fitted dose curve at least 0.9, where 1 is the maximum; inactive = score below 0.9;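 also: M-CSF protein amount quantified by ELISA after 24 h exposure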); settings: primary human coronary artery smooth muscle cells; actives raise or lower the signal
# [9] = read-out: Low-density lipoprotein receptor (LDLR), LDLR (gene 3949); experiment: BSK_CASM3C_LDLR: BioMAP Diversity Plus: CASM3C Assay for Low-density lipoprotein receptor (LDLR) Biomarker Activity (AID 2283045; active = hit-call score of the fitted dose curve at least 0.9, where 1 is the maximum; inactive = score below 0.9;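 also: LDLR protein level on the cell surface quantified by ELISA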); settings: primary human coronary artery smooth muscle cells; actives raise or lower the signal
# [10] = read-out: serum amyloid A (SAA), SAA1 (gene 6288); experiment: BSK_CASM3C_SAA: BioMAP Diversity Plus: CASM3C Assay for serum amyloid A (SAA) Biomarker Activity (AID 2283049; active = hit-call score of the fitted dose curve at least 0.9, where 1 is the maximum; inactive = score below 0.9;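 also: SAA protein level quantified by ELISA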); settings: primary human coronary artery smooth muscle cells; actives raise or lower the signal
# [11] = read-out: Vascular cell adhesion molecule 1 (VCAM1), VCAM1 (gene 7412); experiment: BSK_CASM3C_VCAM1: BioMAP Diversity Plus: CASM3C Assay for Vascular cell adhesion molecule 1 (VCAM1) Biomarker Activity (AID 2283055; active = hit-call score of the fitted dose curve at least 0.9, where 1 is the maximum; inactive = score below 0.9;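 also: VCAM-1 protein level quantified by ELISA on the cells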); settings: primary human coronary artery smooth muscle cells; actives raise or lower the signal
# [12] = read-out: Macrophage colony-stimulating factor (MCSF), CSF1 (gene 1435); experiment: BSK_hDFCGF_MCSF: BioMAP Diversity Plus: hDFCGF Assay for Macrophage colony-stimulating factor (MCSF) Biomarker Activity (AID 2283060; active = hit-call score of the fitted dose curve at least 0.9, where 1 is the maximum; inactive = score below 0.9); settings: AC50: primary human foreskin fibroblasts, actives raise or lower the signal unless noted; outcome: primary human foreskin fibroblasts, actives raise or lower the signal unless noted
# How it was run: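 Primary human foreskin fibroblasts dosed with chemical; 24 h later, M-CSF quantified by ELISA; curves fitted in both directions vs DMSO negative control.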
# [13] = read-out: Monokine induced gamma interferon (MIG), CXCL9 (gene 4283); experiment: BSK_hDFCGF_MIG: BioMAP Diversity Plus: hDFCGF Assay for Monokine induced gamma interferon (MIG) Biomarker Activity (AID 2283063; active = hit-call score of the fitted dose curve at least 0.9, where 1 is the maximum; inactive = score below 0.9); settings: primary human foreskin fibroblasts; actives raise or lower the signal
# How it was run: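 Chemicals were added to primary human foreskin fibroblast cultures, which were sampled 24 h later. MIG levels were then quantified by ELISA and responses fitted in both directions relative to DMSO.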
# [14] = CCTE_Harrill_HTTr_CellCount_MCF7: CCTE's Cell Proliferation Assessment for the High-Throughput Transcriptomics (HTTr) Platform, Harrill Lab (AID 2284012);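 also: count of Hoechst-stained nuclei per well by high-content imaging in MCF-7 cells; cells exposed to compound for six hours; intended direction is loss of nuclei count meaning fewer cells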
# How it was run: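 Readout: Hoechst nuclear count by high-content imaging. MCF-7, 8-point dilution series, 6 h exposure. Bidirectional fit vs DMSO baseline.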
# [15] = target: Bile acid receptor (Homo sapiens) (UniProt Q96RI1); experiment: ATG_FXR_TRANS: Attagene TRANS-FACTORIAL HepG2 Assay for Farnesoid X Receptor (FXR) (AID 2282979); settings: HepG2 Attagene TRANS FXR-GAL4 reporter transcription;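 also: hits raise reporter mRNA above DMSO so AC50 marks FXR activation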
# How it was run: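 Transient transfection of HepG2 with multiplexed GAL4-UAS reporter units; exogenous FXR-GAL4 chimera. Dose 24 h → TriZol RNA → oligo(dT) RT → PCR, 6-FAM primer extension, HpaI cut → CE. Gain vs DMSO.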
# [16] = ACEA_AR_agonist_AUC_viability: ACEA Biosciences xCELLigence Real-Time Cell Analysis on Androgen Receptor Agonism for Viability (AID 2283775)
# How it was run: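 Viability endpoint from xCELLigence impedance in 22Rv1 prostate cells at 80 h. Eight-point series, 100 uM maximum final.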
# [17] = ACEA_AR_antagonist_AUC_viability: ACEA Biosciences xCELLigence Real-Time Cell Analysis on Androgen Receptor Antagonism for Viability (AID 2283776);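 also: 22Rv1 human prostate cancer cells growing on impedance electrode plates; area under impedance growth curve at 80 h after dosing as viability; hits lower the growth signal relative to DMSO meaning cytotoxicity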
# How it was run: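 Impedance read-out (RT-CES): area under growth curve at 80 h post-dose, loss of signal scored vs DMSO baseline. 22Rv1 cells; 8-pt 1:4 series, top 100 uM final, ≤0.5% DMSO; biological duplicate.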
# [18] = ATG_ERE_CIS: Attagene CIS-FACTORIAL HepG2 Assay for Estrogen Response Element (ERE) (AID 2282940; active = hit-call score of the fitted dose curve at least 0.9, where 1 is the maximum; inactive = score below 0.9); settings: HepG2 ERE cis-reporter, Attagene RNA transcript; actives raise or lower the signal
# How it was run: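 HepG2 cells transiently transfected with cis-promoter-driven multiplexed reporter transcription units report endogenous TF activity. After 24 h compound exposure, reporter mRNA is quantified by RT-PCR with capillary electrophoresis fluorescence; bidirectional fitting versus DMSO baseline.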
# [19] = target: Estrogen receptor beta (Homo sapiens) (UniProt Q92731); experiment: OT_ER_ERbERb_0480: Odyssey Thera (OT) 8-hour HEK293T Protein-Complementation Assay for Estrogen Receptor-beta/-beta Homodimer (AID 2283357);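 also: active means signal gain over DMSO baseline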
# How it was run: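 ER-beta LBD homodimer PCA stably expressed in HEK293T; 8 h compound exposure, then formaldehyde fixation and Draq5 staining. Gain in nuclear/cytoplasmic fluorescence intensity versus DMSO vehicle, read on laser scanning cytometer.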
# [20] = target: Estrogen receptor beta (Homo sapiens) (UniProt Q92731); experiment: OT_ER_ERbERb_1440: Odyssey Thera (OT) 24-hour HEK293T Protein-Complementation Assay for Estrogen Receptor-beta/-beta Homodimer (AID 2283380);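 also: scored as signal increase over DMSO baseline for both agonists and antagonists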
# How it was run: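 Fluorescence increase, nuclear for agonists or whole-cell for antagonists, relative to DMSO vehicle, quantified by laser scanning cytometer after fixation and Draq5 staining. Readout from 24 h treatment of HEK293T cells carrying complementation-paired ER beta LBD (aa 310-547).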
# Chain of Aryl hydrocarbon receptor (Homo sapiens) (P35869 whole entry, looked up): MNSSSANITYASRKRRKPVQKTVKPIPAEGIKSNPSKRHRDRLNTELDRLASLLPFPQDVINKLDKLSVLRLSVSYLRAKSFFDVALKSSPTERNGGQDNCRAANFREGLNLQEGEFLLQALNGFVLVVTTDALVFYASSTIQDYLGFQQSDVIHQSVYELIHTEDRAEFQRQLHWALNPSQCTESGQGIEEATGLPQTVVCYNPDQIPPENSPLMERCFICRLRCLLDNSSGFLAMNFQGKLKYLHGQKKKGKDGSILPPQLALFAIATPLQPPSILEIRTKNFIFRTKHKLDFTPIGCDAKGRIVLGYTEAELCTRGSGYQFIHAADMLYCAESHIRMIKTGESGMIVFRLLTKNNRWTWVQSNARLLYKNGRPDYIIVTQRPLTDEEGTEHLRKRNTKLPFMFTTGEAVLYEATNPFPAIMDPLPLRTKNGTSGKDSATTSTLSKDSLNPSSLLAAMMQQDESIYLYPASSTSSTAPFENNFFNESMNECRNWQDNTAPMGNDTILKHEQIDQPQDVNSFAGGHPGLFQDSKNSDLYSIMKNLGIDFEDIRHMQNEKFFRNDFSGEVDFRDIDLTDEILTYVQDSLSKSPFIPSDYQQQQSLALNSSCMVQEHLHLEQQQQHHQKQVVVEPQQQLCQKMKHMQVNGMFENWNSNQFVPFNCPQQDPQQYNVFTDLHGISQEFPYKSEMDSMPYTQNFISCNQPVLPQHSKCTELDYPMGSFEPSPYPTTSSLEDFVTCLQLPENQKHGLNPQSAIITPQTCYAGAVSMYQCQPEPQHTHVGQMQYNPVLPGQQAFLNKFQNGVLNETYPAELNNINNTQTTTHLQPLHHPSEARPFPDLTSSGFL
# Chain of Peroxisome proliferator-activated receptor gamma (Homo sapiens) (P37231 whole entry, looked up, the tested form may be a part): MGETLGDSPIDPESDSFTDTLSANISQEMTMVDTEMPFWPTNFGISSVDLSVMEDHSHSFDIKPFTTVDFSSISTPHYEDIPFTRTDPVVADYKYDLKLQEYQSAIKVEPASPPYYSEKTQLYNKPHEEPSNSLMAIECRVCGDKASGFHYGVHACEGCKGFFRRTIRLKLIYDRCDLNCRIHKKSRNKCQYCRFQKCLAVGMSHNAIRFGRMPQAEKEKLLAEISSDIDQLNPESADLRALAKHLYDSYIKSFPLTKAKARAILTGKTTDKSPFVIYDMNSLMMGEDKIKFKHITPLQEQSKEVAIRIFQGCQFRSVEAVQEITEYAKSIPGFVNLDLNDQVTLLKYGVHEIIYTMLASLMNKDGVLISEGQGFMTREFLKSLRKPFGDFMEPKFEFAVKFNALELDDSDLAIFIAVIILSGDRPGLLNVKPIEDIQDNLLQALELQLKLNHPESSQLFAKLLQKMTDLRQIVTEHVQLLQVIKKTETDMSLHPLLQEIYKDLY
# Chain of Retinoic acid receptor RXR-alpha (Homo sapiens) (P19793 whole entry, looked up, the tested form may be a part): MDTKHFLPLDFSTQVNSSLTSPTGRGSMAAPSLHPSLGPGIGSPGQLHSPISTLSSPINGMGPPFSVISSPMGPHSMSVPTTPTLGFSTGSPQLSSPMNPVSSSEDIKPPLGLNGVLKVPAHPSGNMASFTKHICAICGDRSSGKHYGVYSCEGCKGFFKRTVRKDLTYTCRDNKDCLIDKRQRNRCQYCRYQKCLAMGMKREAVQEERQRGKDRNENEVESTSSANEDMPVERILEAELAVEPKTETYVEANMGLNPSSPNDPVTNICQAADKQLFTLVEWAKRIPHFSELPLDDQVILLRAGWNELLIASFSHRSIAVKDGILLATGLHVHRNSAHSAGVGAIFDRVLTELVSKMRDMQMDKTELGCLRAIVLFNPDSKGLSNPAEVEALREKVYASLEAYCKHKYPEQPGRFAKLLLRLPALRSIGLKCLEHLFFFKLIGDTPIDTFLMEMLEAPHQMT
# Chain of Bile acid receptor (Homo sapiens) (Q96RI1 whole entry, looked up, the tested form may be a part): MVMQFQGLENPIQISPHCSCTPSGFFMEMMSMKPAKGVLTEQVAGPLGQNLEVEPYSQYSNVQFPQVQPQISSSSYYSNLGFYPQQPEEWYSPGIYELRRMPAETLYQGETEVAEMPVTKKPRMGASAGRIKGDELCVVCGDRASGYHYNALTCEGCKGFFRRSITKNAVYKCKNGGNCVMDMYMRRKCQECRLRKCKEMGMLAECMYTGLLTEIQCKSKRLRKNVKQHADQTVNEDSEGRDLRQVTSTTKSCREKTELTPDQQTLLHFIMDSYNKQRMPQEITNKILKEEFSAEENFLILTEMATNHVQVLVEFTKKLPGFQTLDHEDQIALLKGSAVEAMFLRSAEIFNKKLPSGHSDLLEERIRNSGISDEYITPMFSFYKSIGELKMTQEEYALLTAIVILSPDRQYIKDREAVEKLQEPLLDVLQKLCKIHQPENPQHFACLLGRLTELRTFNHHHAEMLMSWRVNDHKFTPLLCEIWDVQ
# Chain of Steroid hormone receptor ERR1 (Homo sapiens) (P11474 whole entry, looked up, the tested form may be a part): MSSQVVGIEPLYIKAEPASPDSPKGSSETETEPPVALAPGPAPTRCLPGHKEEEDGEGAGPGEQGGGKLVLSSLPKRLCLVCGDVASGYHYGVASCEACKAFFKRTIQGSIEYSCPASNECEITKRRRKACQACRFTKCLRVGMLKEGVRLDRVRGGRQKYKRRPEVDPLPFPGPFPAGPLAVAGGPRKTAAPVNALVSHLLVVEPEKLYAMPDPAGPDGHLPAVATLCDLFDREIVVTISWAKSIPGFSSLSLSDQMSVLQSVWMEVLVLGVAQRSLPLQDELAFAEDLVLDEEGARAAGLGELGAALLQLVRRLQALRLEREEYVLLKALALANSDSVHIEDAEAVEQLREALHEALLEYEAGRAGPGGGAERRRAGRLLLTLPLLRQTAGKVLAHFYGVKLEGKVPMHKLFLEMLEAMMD
# Chain of Estrogen receptor beta (Homo sapiens) (Q92731 whole entry, looked up, the tested form may be a part): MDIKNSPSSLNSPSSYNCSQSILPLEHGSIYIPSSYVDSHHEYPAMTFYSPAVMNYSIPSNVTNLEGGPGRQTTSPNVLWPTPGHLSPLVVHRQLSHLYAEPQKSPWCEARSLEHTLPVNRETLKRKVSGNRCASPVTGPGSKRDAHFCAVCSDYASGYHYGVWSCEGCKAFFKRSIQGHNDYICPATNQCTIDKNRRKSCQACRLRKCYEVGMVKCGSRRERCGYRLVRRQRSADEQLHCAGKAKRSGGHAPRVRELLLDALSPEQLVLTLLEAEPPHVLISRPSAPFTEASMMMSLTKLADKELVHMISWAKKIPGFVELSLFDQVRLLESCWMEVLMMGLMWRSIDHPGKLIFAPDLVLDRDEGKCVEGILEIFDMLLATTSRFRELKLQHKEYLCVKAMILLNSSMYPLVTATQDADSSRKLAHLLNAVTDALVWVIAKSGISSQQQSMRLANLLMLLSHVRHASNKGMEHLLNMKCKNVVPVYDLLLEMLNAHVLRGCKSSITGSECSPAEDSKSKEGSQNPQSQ
smiles,measurement,setting,value
CCCCC(CC)COC(=O)CS (stereo not drawn),outcome,[1],inactive
same,AC50,[2],50 µM (active)
same,AC50,[3],16 µM (active)
C[C@H]1C[C@H]2[C@@H]3CCC4=CC(=O)C=C[C@]4(C)[C@@]3(F)[C@@H](O)C[C@]2(C)[C@@]1(O)C(=O)CO,AC50,[4],44.6 µM (active)
O=C(OCc1ccccc1)c1ccccc1,outcome,[1],inactive
same,outcome,[2],inactive
same,outcome,[5],inactive
same,outcome,[6],inactive
CCCCCCCCCCC1CO1 (stereo not drawn),outcome,[4],inactive
same,AC50,[7],33.3 µM (active)
same,outcome,[8],inactive
same,outcome,[9],inactive
same,outcome,[10],inactive
same,AC50,[11],3.97 µM (active)
same,AC50,[12],20 µM (active)
same,AC50,[13],30.3 µM (active)
COC(=O)c1ccccc1,outcome,[4],inactive
Cc1ccnc(N)c1,outcome,[14],inactive
C/C=C(\C)C(=O)OCC/C=C\CC,outcome,[15],inactive
COc1ccccc1OCC(O)CO (stereo not drawn),outcome,[4],inactive
C=C(C)C(=O)OCC1CCCO1 (stereo not drawn),outcome,[15],inactive
C1=CCC=C1,outcome,[4],inactive
same,outcome,[2],inactive
same,outcome,[16],inactive
same,outcome,[17],inactive
c1cc[c]([Bi]([c]2ccccc2)[c]2ccccc2)cc1,AC50,[18],6.83 µM (active)
CCO[Si](CCCN)(OCC)OCC,outcome,[18],inactive
same,outcome,[1],inactive
same,outcome,[15],inactive
same,outcome,[5],inactive
same,outcome,[6],inactive
same,outcome,[16],inactive
CC1=NN(c2cc(Cl)c(S(=O)(=O)O)cc2Cl)C(=O)C1N=Nc1ccc(S(=O)(=O)O)cc1 (stereo not drawn),outcome,[4],inactive
same,outcome,[5],inactive
same,outcome,[6],inactive
same,outcome,[17],inactive
COc1ccc2ccccc2c1,outcome,[4],inactive
same,outcome,[18],inactive
same,outcome,[15],inactive
Cc1cccnc1,outcome,[4],inactive
same,outcome,[7],inactive
same,outcome,[8],inactive
same,outcome,[9],inactive
same,outcome,[10],inactive
same,outcome,[11],inactive
same,outcome,[12],inactive
same,outcome,[13],inactive
same,outcome,[19],inactive
same,outcome,[20],inactive
same,outcome,[3],inactive
same,outcome,[5],inactive
same,outcome,[6],inactive
same,outcome,[17],inactive
